Where “and” joins values, the source holds several entries; their conditions need not be identical. Identical values can stand only once. More than one record can exist for a structure, and the calls need not agree. Calls of active or inactive are those of the source. Rule for the calls: active = hit-call score of the fitted dose curve at least 0.9, where 1 is the maximum; inactive = score below 0.9.
Tests used:
[1] = read-out: Basic fibroblast growth factor (bFGF), FGF2 (gene 2247); experiment: BSK_MyoF_bFGF: BioMAP Diversity Plus: MyoF Assay for Basic fibroblast growth factor (bFGF) Biomarker Activity (AID 2284246); conditions: primary human lung fibroblasts
Procedure, shortened: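 Human lung fibroblast cultures were dosed and measured 24 h later in 96-well format. bFGF biomarker levels quantified by ELISA, with activity fitted in the positive direction against DMSO.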

[2] = read-out: Plasminogen activator inhibitor-1 (PAI1), SERPINE1 (gene 5054); experiment: BSK_MyoF_PAI1: BioMAP Diversity Plus: MyoF Assay for Plasminogen activator inhibitor-1 (PAI1) Biomarker Activity (AID 2284256); conditions: primary human lung fibroblasts
Procedure, shortened: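 ELISA read-out of PAI-1 from primary human lung fibroblast cultures 24 h after dosing; gain-of-signal fit versus DMSO control.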

[3] = read-out: Interleukin-8 (IL8), CXCL8 (gene 3576); experiment: BSK_MyoF_IL8: BioMAP Diversity Plus: MyoF Assay for Interleukin-8 (IL8) Biomarker Activity (AID 2284261); conditions: primary human lung fibroblasts
Procedure, shortened: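 ELISA read-out of IL-8 from primary human lung fibroblasts, 24 h post-dose; positive-direction curve fitting relative to DMSO vehicle baseline.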

Decorin, DCN (gene 1634) = experiment: BSK_MyoF_Decorin: BioMAP Diversity Plus: MyoF Assay for Decorin Biomarker Activity (AID 2284265); conditions: primary human lung fibroblasts
Procedure, shortened: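 Human lung fibroblasts in the MyoF system were exposed to compound for 24 h, after which decorin was quantified by ELISA. Activity was fitted in the positive direction relative to DMSO negative control.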

[4] = BSK_MyoF_SRB: Viability Assessment in the BioMAP Diversity Plus: MyoF Assay (AID 2284267); conditions: primary human lung fibroblasts;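 note: total protein by SRB absorbance in parallel cultures as cytotoxicity measure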
Procedure, shortened: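 Human lung fibroblasts, 24 h after chemical dosing; total protein measured by 0.1% sulforhodamine B staining after 10% TCA fixation, read at 560 nm, fitted relative to DMSO baseline.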

[5] = read-out: Matrix Metallopeptidase 1 (MMP1), MMP1 (gene 4312); experiment: BSK_MyoF_MMP1: BioMAP Diversity Plus: MyoF Assay for Matrix Metallopeptidase 1 (MMP1) Biomarker Activity (AID 2284268); conditions: primary human lung fibroblasts
Procedure, shortened: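 ELISA readout of MMP1 in primary human lung fibroblast cultures, 24 h post-dosing. Gain of signal versus DMSO vehicle control defines activity. Parallel SRB staining (0.1% after 10% TCA fixation, 560 nm) flags overt cytotoxicity.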

[6] = read-out: TIMP metallopeptidase inhibitor 1 (TIMP1), TIMP1 (gene 7076); experiment: BSK_MyoF_TIMP1: BioMAP Diversity Plus: MyoF Assay for TIMP metallopeptidase inhibitor 1 (TIMP1) Biomarker Activity (AID 2284269); conditions: primary human lung fibroblasts
Procedure, shortened: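 Primary human lung fibroblasts, MyoF multiplex system; chemical exposure 24 h; TIMP-1 by ELISA; positive fitting direction vs DMSO control.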

[7] = read-out: Monokine induced gamma interferon (MIG), CXCL9 (gene 4283); experiment: BSK_KF3CT_MIG: BioMAP Diversity Plus: KF3CT Assay for Monokine induced gamma interferon (MIG) Biomarker Activity (AID 2284248); conditions: primary human keratinocytes with fibroblasts
Procedure, shortened: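 Human keratinocyte plus foreskin fibroblast primary co-culture dosed with test chemical for 24 h; MIG level measured by ELISA and fitted in the positive direction against DMSO as baseline.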

[8] = read-out: Plasminogen activator inhibitor-1 (PAI1), SERPINE1 (gene 5054); experiment: BSK_KF3CT_PAI1: BioMAP Diversity Plus: KF3CT Assay for Plasminogen activator inhibitor-1 (PAI1) Biomarker Activity (AID 2284252); conditions: primary human keratinocytes with fibroblasts
Procedure, shortened: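 Human keratinocyte/foreskin fibroblast co-culture dosed for 24 h; PAI-1 measured by ELISA, fitted in positive direction against DMSO baseline. Parallel SRB total-protein staining (0.1% SRB, 560 nm) assesses overt cytotoxicity.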

[9] = read-out: Vascular cell adhesion molecule 1 (VCAM1), VCAM1 (gene 7412); experiment: BSK_BF4T_VCAM1: BioMAP Diversity Plus: BF4T Assay for Vascular cell adhesion molecule 1 (VCAM1) Biomarker Activity (AID 2284249); conditions: primary human bronchial epithelial cells with fibroblasts
Procedure, shortened: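 Human bronchial epithelial cell and dermal fibroblast co-culture exposed 24 h. VCAM-1 measured by ELISA; parallel SRB total-protein staining for cytotoxicity. Fitted in positive direction relative to DMSO.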

[10] = read-out: Monocyte Chemoattractant Protein-1 (MCP1), CCL2 (gene 6347); experiment: BSK_IMphg_MCP1: BioMAP Diversity Plus: IMphg Assay for Monocyte Chemoattractant Protein-1 (MCP1) Biomarker Activity (AID 2284253); conditions: primary human endothelial cells with macrophages
Procedure, shortened: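 Human venular endothelial cells co-cultured with macrophages; MCP-1 measured by ELISA 24 hours post-dose and fitted against DMSO. Cytotoxicity monitored by SRB total-protein staining in parallel cultures.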

[11] = read-out: Macrophage Inflammatory Protein-1 Alpha (MIP1a), CCL3 (gene 6348); experiment: BSK_IMphg_MIP1a: BioMAP Diversity Plus: IMphg Assay for Macrophage Inflammatory Protein-1 Alpha (MIP1a) Biomarker Activity (AID 2284255); conditions: primary human endothelial cells with macrophages
Procedure, shortened: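 Co-culture of human venular endothelial cells and macrophages exposed to compounds for 24 h; MIP-1a measured by ELISA relative to DMSO. Cytotoxicity assessed in parallel cultures by sulforhodamine B total-protein staining at 560 nm.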

CD69, CD69 (gene 969) = experiment: BSK_IMphg_CD69: BioMAP Diversity Plus: IMphg Assay for CD69 Biomarker Activity (AID 2284257); conditions: primary human endothelial cells with macrophages
Procedure, shortened: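 Human venular endothelial cells co-cultured with macrophages; CD69 quantified by ELISA 24 h after compound addition. Activity fitted in the positive direction relative to DMSO baseline; cytotoxicity tracked in parallel cultures via SRB total-protein staining.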

[12] = read-out: Eotaxin 3, CCL26 (gene 10344); experiment: BSK_BF4T_Eotaxin3: BioMAP Diversity Plus: BF4T Assay for Eotaxin 3 Biomarker Activity (AID 2284258); conditions: primary human bronchial epithelial cells with fibroblasts
Procedure, shortened: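 Co-culture of human bronchial epithelial cells and dermal fibroblasts, exposed to chemicals for 24 h versus DMSO. Eotaxin-3 quantified by ELISA; cytotoxicity checked in parallel cultures by sulforhodamine B total-protein staining.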

[13] = read-out: Monocyte Chemoattractant Protein-1 (MCP1), CCL2 (gene 6347); experiment: BSK_BF4T_MCP1: BioMAP Diversity Plus: BF4T Assay for Monocyte Chemoattractant Protein-1 (MCP1) Biomarker Activity (AID 2284259); conditions: primary human bronchial epithelial cells with fibroblasts
Procedure, shortened: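 Co-culture of bronchial epithelial cells and dermal fibroblasts dosed with chemical; MCP-1 measured by ELISA 24 h later. Activity fitted in positive direction versus DMSO; cytotoxicity checked by SRB staining in parallel cultures.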

[14] = read-out: Intercellular Adhesion Molecule 1 (ICAM1), ICAM1 (gene 3383); experiment: BSK_BF4T_ICAM1: BioMAP Diversity Plus: BF4T Assay for Intercellular Adhesion Molecule 1 (ICAM1) Biomarker Activity (AID 2284260); conditions: primary human bronchial epithelial cells with fibroblasts
Procedure, shortened: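 Co-culture of human bronchial epithelial cells and dermal fibroblasts exposed 24 h to chemical; cell-surface ICAM-1 quantified by ELISA. Parallel SRB total-protein staining assessed cytotoxicity; activity fitted relative to DMSO.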

CD90, THY1 (gene 7070) = experiment: BSK_BF4T_CD90: BioMAP Diversity Plus: BF4T Assay for CD90 Biomarker Activity (AID 2284262); conditions: primary human bronchial epithelial cells with fibroblasts
Procedure, shortened: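 Co-culture of human bronchial epithelial cells and dermal fibroblasts, 24 h compound exposure. Cell-surface CD90 measured by ELISA relative to DMSO; parallel SRB total-protein staining for cytotoxicity.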

[15] = read-out: Interleukin-8 (IL8), CXCL8 (gene 3576); experiment: BSK_BF4T_IL8: BioMAP Diversity Plus: BF4T Assay for Interleukin-8 (IL8) Biomarker Activity (AID 2284263); conditions: primary human bronchial epithelial cells with fibroblasts
Procedure, shortened: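 Human bronchial epithelial cells with dermal fibroblasts co-culture; IL-8 measured by ELISA 24 hours after dosing, fitted vs DMSO. Cytotoxicity tracked in parallel cultures by SRB total-protein staining.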

[16] = read-out: Interleukin-1 alpha (IL1a), IL1A (gene 3552); experiment: BSK_BF4T_IL1a: BioMAP Diversity Plus: BF4T Assay for Interleukin-1 alpha (IL1a) Biomarker Activity (AID 2284264); conditions: primary human bronchial epithelial cells with fibroblasts
Procedure, shortened: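 Human bronchial epithelial cells co-cultured with dermal fibroblasts, dosed and read at 24 h. Secreted/surface IL-1α quantified by ELISA; gain-of-signal fitted relative to DMSO baseline. Parallel SRB total-protein staining tracked cytotoxicity.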

KRT18 (gene 3875) = experiment: BSK_BF4T_Keratin818: BioMAP Diversity Plus: BF4T Assay for Keratin 818 Biomarker Activity (AID 2284266); conditions: primary human bronchial epithelial cells with fibroblasts
Procedure, shortened: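 Co-culture of human bronchial epithelial cells and dermal fibroblasts, chemical exposure 24 h. Keratin 8/18 measured by ELISA; positive-direction fit vs DMSO. SRB total protein run in parallel cultures for cytotoxicity.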

Measured: AC50

CC(=O)OC(C)(C)C1CC=C(C)CC1 (stereo not drawn)
inactive: [1] | [2] | [3] | Decorin, DCN (gene 1634) | [4] | [5] | [6]

c1ccc(OCCOc2ccccc2)cc1
inactive: [7] | [8]

CC1(C)[C@H](C=C(Cl)Cl)[C@H]1C(=O)OCc1cccc(Oc2ccccc2)c1
inactive: [1] | [2] | [3] | Decorin, DCN (gene 1634) | [4] | [5] | [6]

OCCN1CCOCC1
inactive: [1] | [2] | [3] | Decorin, DCN (gene 1634) | [4] | [5] | [6]

CC(=O)CCC=C(C)CCC=C(C)C
inactive: [1] | [3] | Decorin, DCN (gene 1634) | [4] | [5] | [6]
active: [2] 0.016 µM

CCOC(=O)CCCCCCCCC(=O)OCC
inactive: [1] | [2] | [3] | Decorin, DCN (gene 1634) | [4] | [5] | [6]

c1ccc(Sc2ccccc2)cc1
inactive: [2]
active: [1] 31.9 µM | [3] 30.6 µM | Decorin, DCN (gene 1634) 36.5 µM | [4] 34.8 µM | [5] 30.8 µM | [6] 32.3 µM

COc1ccccc1NC(=O)CC(C)=O
inactive: [1] | [2] | [3] | Decorin, DCN (gene 1634) | [4] | [5] | [6]

CC(C)(CO)CO
inactive: [7] | [8]

CCCO[Si](OCCC)(OCCC)OCCC
inactive: [7] | [8]

c1ccc2c(c1)-c1ccc3ccc4cccc5cc-2c1c3c45
active: [2] 1.24 µM | [5] 1.33 µM
inactive: [1] | [3] | Decorin, DCN (gene 1634) | [4] | [6]

NC(=O)c1c(Cl)cccc1Cl
inactive: [1] | [3] | Decorin, DCN (gene 1634) | [4] | [5] | [6]
active: [2] 4.48 µM

OCC(F)(OC(F)(F)C(F)(OC(F)(F)C(F)(F)C(F)(F)F)C(F)(F)F)C(F)(F)F (stereo not drawn)
inactive: [1] | [9] | [10] | [11] | [2] | CD69, CD69 (gene 969) | [12] | [13] | [14] | [3] | CD90, THY1 (gene 7070) | [15] | [16] | Decorin, DCN (gene 1634) | KRT18 (gene 3875) | [5] | [6]
active: [7] 5.41 µM and 3.33 µM | [8] 5 µM and 4.79 µM | [10] 4.65 µM | [13] 4.19 µM | [4] 2.54 µM and 3.33 µM

O=C(O)C(F)(F)C(F)(F)C(F)(F)C(F)(F)C(F)(F)C(F)(F)C(F)(F)C(F)F
inactive: [1] | [7] | [9] | [8] | [10] | [11] | [2] | CD69, CD69 (gene 969) | [3] | CD90, THY1 (gene 7070) | [15] | [16] | Decorin, DCN (gene 1634) | KRT18 (gene 3875) | [4] | [5] | [6]
active: [9] 2.3 µM | CD69, CD69 (gene 969) 0.257 µM | [12] 4.86 µM and 2.55 µM | [13] 2.81 µM and 1.53 µM | [14] 2.59 µM and 3.49 µM | Decorin, DCN (gene 1634) 22.5 µM

CCCCCCCCCCCCS
inactive: [3] | [6]
active: [1] 29 µM | [2] 20 µM | Decorin, DCN (gene 1634) 3.97 µM | [4] 20 µM | [5] 5.81 µM

CCCCN(CCO)CCO
inactive: [7] | [8]

Nc1ccc(N)c([N+](=O)[O-])c1
inactive: [1] | [2] | [3] | Decorin, DCN (gene 1634) | [4] | [5] | [6]

CCCCCCCCCC(=O)OCC
inactive: [1] | [2] | [3] | Decorin, DCN (gene 1634) | [4] | [5] | [6]

O=C(O)C(F)(F)OC(F)(F)C(F)(F)OC(F)(F)C(F)(F)C(F)(F)C(F)(F)F
active: CD69, CD69 (gene 969) 40.3 µM | [12] 5.34 µM and 2.49 µM | [13] 8.8 µM and 220 nM | [15] 1.82 µM and 4.77 µM | [6] 11.9 µM and 8.26 µM
inactive: [1] | [7] | [9] | [8] | [10] | [11] | [2] | CD69, CD69 (gene 969) | [14] | [3] | CD90, THY1 (gene 7070) | [16] | Decorin, DCN (gene 1634) | KRT18 (gene 3875) | [4] | [5]
